The text below walks through data of PubChem BioAssay (NCI).

Compounds without any hit were thinned out: in the full panel of roughly 83,000, 20% have a hit.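 Method: cells in 96-well plates; compound added at one concentration; 48 h incubation; percent growth measured; values under 10 scored active.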 A number with no mark means an inactive call. Activity calls are given as the source filed them.

Assay in all cases: NCI-60 one-dose screen, 48 h (100 = growth as untreated, 0 = no growth, -100 = all killed)
For one experiment, the system named is HT29 colon. Particulars: 10 µM unless noted.
The test system of the next experiment is SNB-75 CNS. Particulars: 10 µM unless noted.
A further experiment concerns SNB-19 CNS. Particulars: 10 µM unless noted.
A further experiment concerns U251 CNS. Particulars: 10 µM unless noted.
Another experiment deals with PC-3 prostate. The conditions noted are these: 10 µM unless noted.
In the next experiment the test system is SK-MEL-5 melanoma. Particulars: 10 µM unless noted.
Another experiment has as its system UACC-62 melanoma. The conditions noted are these: 10 µM unless noted.
The subject of the next experiment is LOX IMVI melanoma. The conditions noted are these: 10 µM unless noted.
Another experiment deals with SK-MEL-28 melanoma. The conditions noted are these: 10 µM.
The next experiment relates to SK-MEL-2 melanoma. Particulars: 10 µM unless noted.
Another experiment relates to SN12C renal. The conditions noted are these: 10 µM unless noted.
Another experiment concerns UO-31 renal. Particulars: 10 µM unless noted.
Another experiment concerns TK-10 renal. The conditions noted are these: 10 µM unless noted.
The test system of another experiment is ACHN renal. The conditions noted are these: 10 µM unless noted.
Another experiment concerns CAKI-1 renal. Particulars: 10 µM unless noted.
The test system of another experiment is A498 renal. The conditions noted are these: 10 µM unless noted.
The subject of the next experiment is CCRF-CEM leukemia. Particulars: 10 µM unless noted.
In the next experiment the test system is MOLT-4 leukemia. Particulars: 10 µM unless noted.
In a further experiment the test system is SR leukemia. The conditions noted are these: 10 µM unless noted.

`CCOC(=O)C1=CN(C)C=C(C(=O)OCC)C1c1cc(Br)c(OCC)c(OC)c1`: the growth in the experiment on HT29 colon was 7.46% (active); in the experiment with SNB-75 CNS, 43.5%; in the experiment on SNB-19 CNS, 64.8%; in the experiment with U251 CNS, 34.8%; in the experiment on PC-3 prostate, 45.2%; with SK-MEL-5 melanoma, 36.1%. The growth is -48% (active) with UACC-62 melanoma; 18.3% in the experiment on LOX IMVI melanoma; 18.8% in the experiment on SK-MEL-28 melanoma; 72.3% with SK-MEL-2 melanoma; 56.5% in the experiment on SN12C renal; 16.3% with UO-31 renal. Besides, the growth was 43% with TK-10 renal; 54.6% with ACHN renal; 52.5% with CAKI-1 renal; 59.1% in the experiment with A498 renal; 32.9% with CCRF-CEM leukemia; 27.5% in the experiment with MOLT-4 leukemia. In the experiment with SR leukemia, the growth was -0.61% (active).

With `CC1(C)CC2(C)OC2C2(C1)N=NC(=Nc1ccccc1)O2` (centres undefined), the growth in the experiment on HT29 colon was 25.1%; in the experiment with SNB-75 CNS, 84.8%; with SNB-19 CNS, 86%; with U251 CNS, 84.4%; in the experiment on PC-3 prostate, 62.5%; with SK-MEL-5 melanoma it was 61.5%. Also, the growth in the experiment on UACC-62 melanoma was 73.1%; in the experiment on LOX IMVI melanoma, -51.9% (active); with SK-MEL-28 melanoma, 70.3%; in the experiment on SK-MEL-2 melanoma, 76.6%; with SN12C renal it was 61.9%; with UO-31 renal, 20.8%. Further, the growth in the experiment with TK-10 renal is 13.6%; with ACHN renal, 21.2%; in the experiment on CAKI-1 renal, 57.4%; in the experiment on A498 renal, 125%; in the experiment on CCRF-CEM leukemia it was 10.7%; in the experiment with MOLT-4 leukemia, 19.9%. For the same compound, the growth with SR leukemia is 11.3%.

Take `O=[N+]([O-])c1cc2c(ccc3occc32)o1`: the growth in the experiment with HT29 colon is 11.8%; in the experiment on SNB-75 CNS it was 31.7%; in the experiment with SNB-19 CNS it was 49.4%; with U251 CNS it was 48.7%; in the experiment on PC-3 prostate, 66.7%; in the experiment with SK-MEL-5 melanoma it was -77% (active). The growth was 20.5% with UACC-62 melanoma; -36.3% (active) in the experiment on LOX IMVI melanoma; -63.5% (active) in the experiment with SK-MEL-28 melanoma; -46% (active) in the experiment on SK-MEL-2 melanoma; 32.4% in the experiment with SN12C renal; 23.4% in the experiment with UO-31 renal. For the same compound, the growth was 35.7% in the experiment on TK-10 renal; 4.13% (active) in the experiment on ACHN renal; -19.7% (active) in the experiment with CAKI-1 renal; -5.92% (active) in the experiment with A498 renal; 9.79% (active) with CCRF-CEM leukemia; 17.1% in the experiment with MOLT-4 leukemia. Besides, the growth in the experiment with SR leukemia is 10.9%.

Regarding `COc1cc(C(C)n2cc(-c3ccccc3)nn2)ccc1OC1CCCC1` (centres undefined), the growth in the experiment with HT29 colon is 82.4%; in the experiment with SNB-75 CNS it was 75.5%; with SNB-19 CNS, 79.2%; with U251 CNS, 79%; with PC-3 prostate it was 65.2%; in the experiment with SK-MEL-5 melanoma it was 25.9%. Also, the growth in the experiment with UACC-62 melanoma was 63.6%; with LOX IMVI melanoma it was 60.6%; in the experiment with SK-MEL-28 melanoma it was 98.8%; in the experiment with SK-MEL-2 melanoma, 72.9%; in the experiment with SN12C renal it was 75.2%; with UO-31 renal, 50.9%. Besides, the growth is 71.8% in the experiment on TK-10 renal; 53.4% in the experiment on ACHN renal; 49.6% with CAKI-1 renal; 55.6% in the experiment on A498 renal; 53.5% in the experiment with CCRF-CEM leukemia; 48.6% with MOLT-4 leukemia.

For `CCOC(=O)C1=C(C)N=c2s/c(=C\c3cc(Cl)ccc3O)c(=O)n2C1c1ccc(OC)cc1` (centres undefined), the growth in the experiment with HT29 colon is 72.9%; in the experiment on SNB-75 CNS, 89%; in the experiment with SNB-19 CNS, 99%; in the experiment on U251 CNS, 85.4%; with PC-3 prostate, 85.2%; in the experiment with SK-MEL-5 melanoma, 88.5%. The growth in the experiment on UACC-62 melanoma is 94%; in the experiment on LOX IMVI melanoma, 95.2%; with SK-MEL-28 melanoma, 106%; in the experiment with SK-MEL-2 melanoma, 94.6%; with SN12C renal, 93.8%; with UO-31 renal, 58.8%. Moreover, the growth in the experiment with TK-10 renal was 94.1%; in the experiment with ACHN renal, 99.4%; in the experiment with CAKI-1 renal, 96.5%; in the experiment with A498 renal it was 76.1%; in the experiment with CCRF-CEM leukemia, 85.3%; with MOLT-4 leukemia, 96.4%. The growth in the experiment on SR leukemia is 86%.

Turning to `CCOC(=O)c1cc2c(n1Cc1cccc(OC)c1)-c1oncc1CCC2`, the growth in the experiment with HT29 colon is 10%; with SNB-75 CNS, 7.49% (active); with SNB-19 CNS it was 39.4%; with U251 CNS, 27.3%; with PC-3 prostate, 38.8%; in the experiment on SK-MEL-5 melanoma, 1.56% (active). In addition, the growth is 31% with UACC-62 melanoma; 33.7% in the experiment with LOX IMVI melanoma; 47.8% with SK-MEL-28 melanoma; 36.9% in the experiment with SK-MEL-2 melanoma; 56.7% in the experiment on SN12C renal; 16.7% with UO-31 renal. Moreover, the growth with TK-10 renal was 48.1%; in the experiment with ACHN renal, 47.3%; with CAKI-1 renal, 29.6%; in the experiment on A498 renal, 6.51% (active); in the experiment with CCRF-CEM leukemia, 3.19% (active); in the experiment with MOLT-4 leukemia, 35.8%. For the same compound, in the experiment with SR leukemia, the growth was 10.1%.

In the case of `Oc1ccc(-c2nc(-c3ccc4oc5ccc(-c6[nH]c(-c7ccc(O)cc7)nc6-c6ccccc6)cc5c4c3)c(-c3ccccc3)[nH]2)cc1`, the growth in the experiment on HT29 colon is 34.6%; with SNB-75 CNS, 39.2%; with SNB-19 CNS it was 63.5%; in the experiment with U251 CNS, 58.2%; in the experiment on PC-3 prostate, 52.1%; in the experiment with SK-MEL-5 melanoma it was 70.8%. Moreover, the growth is 49.9% in the experiment on UACC-62 melanoma; 67.5% in the experiment with LOX IMVI melanoma; 77.8% with SK-MEL-28 melanoma; 93.7% in the experiment on SK-MEL-2 melanoma; 39.3% with SN12C renal; 39.2% with UO-31 renal. The growth in the experiment on TK-10 renal is 80.3%; in the experiment with ACHN renal, 73.5%; in the experiment on CAKI-1 renal, 69.5%; with A498 renal, 77.5%; in the experiment on CCRF-CEM leukemia it was 43.9%; with MOLT-4 leukemia, 57.1%. Moreover, the growth in the experiment with SR leukemia is 43.1%.

For `COc1ccc(-c2nc(-c3ccccn3)c(-c3ccccn3)n2CC(C)C)cc1OC1CCCC1`, the growth in the experiment on HT29 colon was 12.2%; with SNB-75 CNS it was 20.5%; in the experiment on SNB-19 CNS it was 24.2%; with U251 CNS, 11.1%; in the experiment on PC-3 prostate it was 12.6%; with SK-MEL-5 melanoma, 15.5%. For the same compound, the growth in the experiment with UACC-62 melanoma is 9.71% (active); in the experiment with LOX IMVI melanoma, 20.8%; in the experiment on SK-MEL-28 melanoma, 35.9%; with SK-MEL-2 melanoma, -4.88% (active); in the experiment with SN12C renal it was 8.15% (active); in the experiment on UO-31 renal, -13.8% (active). The growth with TK-10 renal is 28.5%; in the experiment with ACHN renal, 16.8%; in the experiment on CAKI-1 renal it was 10.5%; in the experiment on A498 renal, -14.3% (active); in the experiment with CCRF-CEM leukemia it was 1.08% (active); in the experiment with MOLT-4 leukemia, -31.7% (active).

As to `COc1ccc(C)c2sc(N(Cc3cccnc3)C(=O)c3ccc(C#N)cc3)nc12`, the growth in the experiment with HT29 colon was 16%; in the experiment on SNB-75 CNS, 15.4%; in the experiment on SNB-19 CNS it was 12.4%; in the experiment with U251 CNS it was 1.87% (active); in the experiment on PC-3 prostate, 16%; in the experiment on SK-MEL-5 melanoma it was -62.2% (active). Besides, the growth with UACC-62 melanoma was -33.3% (active); in the experiment with LOX IMVI melanoma, -7.23% (active); in the experiment on SK-MEL-28 melanoma it was 15.9%; with SK-MEL-2 melanoma, 13.1%; with SN12C renal, 7.62% (active); in the experiment on UO-31 renal, -50.8% (active). Moreover, the growth with TK-10 renal was 18%; in the experiment with ACHN renal, 5.85% (active); in the experiment on CAKI-1 renal, -33.1% (active); in the experiment with A498 renal, 2.59% (active); in the experiment on CCRF-CEM leukemia, 8.67% (active); with MOLT-4 leukemia, 3.94% (active). Besides, the growth in the experiment with SR leukemia was 8.52% (active).
